Source: PubChem BioAssay
Only some compounds are listed: those with a hit (about 21% of all), similar ones and a draw of the others.
RORg inh – ROR gamma (mouse) transcription inhibition; AID 2551; Drosophila S2 Gal4-RORgamma UAS-luciferase reporter, 20 h; Potency, µM (titrated, usually from 53.6 µM), for the others: top-dose activity change, negative = inhibition, most hits filed as inhibitors; hit rate 5.4% among 310,000; note: potency is the fitted concentration of half-maximal effect; nearly all actives have a fitted effect of over 60% in size
Target sequence (P51450 whole entry, looked up, the tested form may be a part): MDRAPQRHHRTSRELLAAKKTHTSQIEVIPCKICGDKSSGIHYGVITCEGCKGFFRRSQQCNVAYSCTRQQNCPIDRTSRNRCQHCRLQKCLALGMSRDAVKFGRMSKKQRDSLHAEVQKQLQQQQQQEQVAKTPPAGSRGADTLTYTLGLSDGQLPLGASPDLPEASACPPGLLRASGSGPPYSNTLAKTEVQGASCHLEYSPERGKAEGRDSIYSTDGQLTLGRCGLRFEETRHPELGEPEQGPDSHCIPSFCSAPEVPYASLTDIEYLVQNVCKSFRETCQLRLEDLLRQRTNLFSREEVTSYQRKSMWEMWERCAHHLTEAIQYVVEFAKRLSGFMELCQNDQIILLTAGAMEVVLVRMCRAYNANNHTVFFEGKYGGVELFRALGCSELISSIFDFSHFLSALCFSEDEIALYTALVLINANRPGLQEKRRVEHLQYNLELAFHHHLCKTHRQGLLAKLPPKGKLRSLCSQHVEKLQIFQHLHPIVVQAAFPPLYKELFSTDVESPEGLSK
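In this cell-based reporter format, copper sulfate (700 uM final) drives Gal4–ROR gamma fusion expression from a metallothionein promoter in Drosophila Schneider cells; compounds preincubated 1 hr, reporter read after 20 hr at ambient temperature.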
DT40 TDP1 no CPT – qHTS for Inhibitors of human tyrosyl-DNA phosphodiesterase 1 (TDP1): qHTS in cells in absence of CPT. AID 686978, 2013. hit rate 15% among 420,000. DT40 Tdp1-/- hTDP1 cells, no CPT, ATP luminescence, 48 h. Potency, µM (series often up to 46.2 µM), for the others: at the highest dose activity change, negative = growth inhibition, actives largely listed as inhibitors; note: potency is the fitted concentration of half-maximal effect; nearly all actives have a fitted effect of over 55% in size
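Seeded 400 DT40-hTDP1 cells/well (vehicle DMSO, no 20 nM CPT); pinned compounds; ≥48 hr at 37 °C; CellTiter-Glo luminescence as viability measure.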
VP16 counter – counter-screen for ROR gamma inhibitors: Gal4-VP16 reporter; Drosophila S2 Gal4-VP16 UAS-luciferase, luminescence, 20 h; Potency, µM (series often up to 53.6 µM), for the others: at the top dose activity, negative = inhibition, hits mostly inhibitors; hit rate 3.5% among 310,000; AID 2546;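 note: Gal4-VP16 expression switched on by copper sulfate through the metallothionein promoter; potency is the fitted concentration of half-maximal effect; nearly all actives have a fitted effect of over 50% in size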
IL1B secr inh – inflammasome signaling inhibition, IL-1 beta readout. hit rate 4.7% among 360,000. activity change, % at 57.5 µM. THP-1 LPS/ATP IL-1B secretion, AlphaLISA, 16 h; stronger effect = lower value; in the data active = activity change below about -50%; inconclusive = mostly about -30% to -49%
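THP-1 cells pretreated 1 hr with compounds (up to 57.5 uM final), then stimulated with LPS (250 ng/mL final) plus ATP (1.25 mM final); secreted IL-1B measured by AlphaLISA after 16 hr, decreased signal indicating inhibition.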
DT40 TDP1 CPT – DT40-hTDP1 cell growth loss with CPT; Potency, µM (top dose mostly 46.2 µM), without a hit: at the top dose activity change, negative = growth inhibition, hits mostly inhibitors; hit rate 12% among 420,000; chicken DT40 Tdp1-/-;hTDP1 cells + 20 nM CPT, ATP luminescence, 48 h; note: potency is the fitted concentration of half-maximal effect; nearly all actives have a fitted effect of over 55% in size
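Chicken DT40 Tdp1-/- cells stably complemented with human TDP1 were seeded at 400 cells/well in medium containing 20 nM camptothecin, exposed to pin-transferred compounds, and grown at 37 °C for at least 48 hr. Viability was read as ATP luminescence.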
ELG1 repair inh – ELG1-dependent DNA repair inhibition. HEK293T ELG1-luciferase reporter, luminescence, 16 h; DNA damage induced by 5-fluorouridine. Potency, µM (doses to about 46.1 µM), without a hit: at the highest dose activity change, negative = inhibition, hits mostly inhibitors. hit rate 2.3% among 330,000; note: potency is the fitted concentration of half-maximal effect; nearly all actives have a fitted effect of over 55% in size
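5-Fluorouridine DNA damage + compound/DMSO, 2,000 cells/well, 16 h, 37 °C/5% CO2. ONE-Glo, 30 min RT, luminescence. Readout = decrease in reporter signal.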
Starred values were filed as active, the others as inactive. Unless noted, calls come from the whole dose curve; as a rule, active = well fitted curve in the direction sought with a large enough effect; inconclusive = small, poorly fitted or top-dose-only effect, or another doubt; inactive = no such curve, though single readings can be large; an effect the other way counts as inactive or inconclusive. % is set by controls: 0 for no effect and ±100 for the full control effect.

What do the screens show for `O=C(CSc1nnc(Cc2cccs2)n1CCc1ccccc1)N1CCCc2ccccc21`?
RORg inh: inconclusive; DT40 TDP1 no CPT: inconclusive; VP16 counter: -17.8%; IL1B secr inh: -20.1; DT40 TDP1 CPT: inconclusive; ELG1 repair inh: 20.6µM*

What do the screens show for `O=C(CCCc1nc2ccccc2s1)N1CCN(c2ccccc2)CC1`?
RORg inh: 0.3%; DT40 TDP1 no CPT: inconclusive; VP16 counter: 3.98µM*; IL1B secr inh: 34.3; DT40 TDP1 CPT: -28.3%; ELG1 repair inh: -3.1%

Results for Nc1nc(-c2ccc(Oc3ccccc3)cc2)cs1 ?
RORg inh: 22.9%; DT40 TDP1 no CPT: inconclusive; VP16 counter: -8.9%; IL1B secr inh: -2.0; DT40 TDP1 CPT: 4.1%; ELG1 repair inh: inconclusive

Results for Cc1c(Cl)cccc1NC(=O)CSc1nc(=O)n(Cc2ccco2)c2c1CCC2 ?
DT40 TDP1 no CPT: inconclusive; DT40 TDP1 CPT: 20.6µM*

What do the screens show for `Cc1cc(NC(=O)COC(=O)c2cc([N+](=O)[O-])ccc2N2CCOCC2)ccc1Br`?
DT40 TDP1 no CPT: 16.4µM*; IL1B secr inh: inconclusive; DT40 TDP1 CPT: inconclusive; ELG1 repair inh: inconclusive

Results for COCCN(C(=O)COC(=O)c1ccc2ccccc2c1)c1c(N)n(Cc2ccccc2)c(=O)[nH]c1=O ?
DT40 TDP1 no CPT: -26.0%; IL1B secr inh: -10.3; DT40 TDP1 CPT: -21.1%

What do the screens show for `CCOc1ccc(NC(=O)C2=C(C)C(=O)OC23CCC(C)CC3)cc1` (stereo unspecified)?
RORg inh: -0.6%; DT40 TDP1 no CPT: 16.4µM*; VP16 counter: 6.5%; IL1B secr inh: -17.6; DT40 TDP1 CPT: inconclusive; ELG1 repair inh: -1.0%

Results for O=C(CN1CCN(c2ccc(Cl)cc2)CC1)Nc1cccc(F)c1 ?
RORg inh: 27.7%; DT40 TDP1 no CPT: inconclusive; VP16 counter: -5.1%; IL1B secr inh: -14.6; DT40 TDP1 CPT: -27.7%; ELG1 repair inh: -5.2%

Results for O=C(NCC1Cc2cccc(-c3cnccn3)c2O1)c1ccc(F)c(Cl)c1 (stereo unspecified) ?
DT40 TDP1 no CPT: -11.8%; DT40 TDP1 CPT: -0.1%

How did C=CCNc1nc(Nc2ccc([N+](=O)[O-])cc2)nc(N2CCCC2)n1 do in these assays?
RORg inh: 0.891µM*; DT40 TDP1 no CPT: inconclusive; VP16 counter: -4.2%; IL1B secr inh: -62.8*; DT40 TDP1 CPT: 14.6µM*; ELG1 repair inh: inconclusive

Results for CN(C)CCCN(C(=O)COc1ccc(Cl)cc1)c1nc2cc3c(cc2s1)OCCO3 ?
DT40 TDP1 no CPT: inconclusive; IL1B secr inh: -93.6*; DT40 TDP1 CPT: -28.3%; ELG1 repair inh: inconclusive

What do the screens show for `COc1ccc(NC(=O)C(C)N2Cc3ccccc3C2=O)cc1OC` (stereo unspecified)?
DT40 TDP1 no CPT: 0.2%; DT40 TDP1 CPT: -3.2%

Results for COc1cccc(NC(=S)N(CCc2ccc(OC)c(OC)c2)Cc2ccccn2)c1 ?
RORg inh: inconclusive; DT40 TDP1 no CPT: -29.7%; VP16 counter: 18.3%; IL1B secr inh: -28.9; DT40 TDP1 CPT: -23.0%; ELG1 repair inh: -7.1%

Results for COCCNc1oc(-c2ccccc2Cl)nc1S(=O)(=O)c1ccc(C)cc1 ?
DT40 TDP1 no CPT: inconclusive; IL1B secr inh: -57.1*; DT40 TDP1 CPT: inconclusive; ELG1 repair inh: 2.5%

Results for COc1ccc(/C=C/C(=O)c2cc(Cl)cc(Cl)c2O)c(OC)c1 ?
RORg inh: 25.4%; DT40 TDP1 no CPT: inconclusive; VP16 counter: -3.1%; IL1B secr inh: -13.5; DT40 TDP1 CPT: -10.1%; ELG1 repair inh: -6.0%

How did Cc1cc(O)c2c(CN3CCN(Cc4ccccc4)CC3)cc(=O)oc2c1 do in these assays?
RORg inh: 9.3%; DT40 TDP1 no CPT: 14.6µM*; VP16 counter: 2.5%; IL1B secr inh: -18.7; DT40 TDP1 CPT: inconclusive; ELG1 repair inh: inconclusive

How did CCCCCCCn1c(=N)n(CC(=O)c2ccco2)c2ccccc21 do in these assays?
RORg inh: -41.6%; DT40 TDP1 no CPT: inconclusive; VP16 counter: -14.2%; IL1B secr inh: -80.2*; DT40 TDP1 CPT: 20.6µM*; ELG1 repair inh: inconclusive

How did O=C(NN1C(=O)c2ccccc2NC1c1ccco1)c1ccc([N+](=O)[O-])cc1 (stereo unspecified) do in these assays?
RORg inh: 23.0%; DT40 TDP1 no CPT: inconclusive; VP16 counter: 14.7%; IL1B secr inh: -9.3; DT40 TDP1 CPT: -16.0%; ELG1 repair inh: 6.7%

What do the screens show for `COc1ccc2[nH]cc(CCNc3ncncc3-c3ccc4c(c3)OCO4)c2c1`?
RORg inh: 32.9%; DT40 TDP1 no CPT: 18.4µM*; VP16 counter: inconclusive; DT40 TDP1 CPT: 6.51µM*

What do the screens show for `COC(=O)c1c(NC(=O)COC(=O)CNC(=O)C2CCCCC2)sc(C)c1C`?
RORg inh: -33.4%; DT40 TDP1 no CPT: inconclusive; VP16 counter: -26.4%; IL1B secr inh: 22.6; DT40 TDP1 CPT: -5.4%; ELG1 repair inh: 5.8%

What do the screens show for `CC1(C)CCC(=O)N2CC[C@H]3C[C@H](OC(=O)Nc4ccc5c(c4)OCO5)C[C@@H]1[C@H]32`?
RORg inh: inconclusive; DT40 TDP1 no CPT: inconclusive; VP16 counter: inconclusive; IL1B secr inh: -15.0; DT40 TDP1 CPT: inconclusive; ELG1 repair inh: inconclusive

What do the screens show for `CC(=O)c1ccc(S(=O)(=O)NCCC(=O)NCCc2c[nH]c3ccccc23)cc1`?
DT40 TDP1 no CPT: inconclusive; IL1B secr inh: 0.0; DT40 TDP1 CPT: inconclusive; ELG1 repair inh: -1.5%

What do the screens show for `O=C(CSc1nnc(-c2ccccc2)o1)c1nnc(-c2ccccc2)o1`?
RORg inh: -12.1%; DT40 TDP1 no CPT: inconclusive; VP16 counter: 6.5%; IL1B secr inh: -0.6; DT40 TDP1 CPT: -21.0%; ELG1 repair inh: -2.2%

Results for CCc1ccc(CNC(=O)CSc2cc(=O)n(C)c3ccc(Cl)cc23)cc1 ?
DT40 TDP1 no CPT: 23.1µM*; DT40 TDP1 CPT: 23.1µM*

How did COc1ccc(CN(CCN(C)C)c2ccccn2)cc1 do in these assays?
RORg inh: -0.7%; DT40 TDP1 no CPT: inconclusive; VP16 counter: -12.0%; IL1B secr inh: -21.5; DT40 TDP1 CPT: -12.0%; ELG1 repair inh: -2.9%

Results for CC(OC(=O)CSCC(=O)Nc1ccc(Cl)cc1)C(=O)N(C)Cc1ccccc1 (stereo unspecified) ?
DT40 TDP1 no CPT: inconclusive; IL1B secr inh: -5.4; DT40 TDP1 CPT: inconclusive
